According to PubChem BioAssay:

Target: NADPH oxidase 2 (Homo sapiens) (UniProt P04839)
Assay: compounds shifting NOX2 Amplex Red fluorescence – cell-based, HEK293-NOX2, PMA-stimulated, NOX inhibitor project, primary screen (AID 1159); note: test concentration not given here
Conditions: 45 min, higher = more signal, called active from +8 up or from −8 down

Chain of NADPH oxidase 2 (Homo sapiens) (P04839 whole entry, looked up): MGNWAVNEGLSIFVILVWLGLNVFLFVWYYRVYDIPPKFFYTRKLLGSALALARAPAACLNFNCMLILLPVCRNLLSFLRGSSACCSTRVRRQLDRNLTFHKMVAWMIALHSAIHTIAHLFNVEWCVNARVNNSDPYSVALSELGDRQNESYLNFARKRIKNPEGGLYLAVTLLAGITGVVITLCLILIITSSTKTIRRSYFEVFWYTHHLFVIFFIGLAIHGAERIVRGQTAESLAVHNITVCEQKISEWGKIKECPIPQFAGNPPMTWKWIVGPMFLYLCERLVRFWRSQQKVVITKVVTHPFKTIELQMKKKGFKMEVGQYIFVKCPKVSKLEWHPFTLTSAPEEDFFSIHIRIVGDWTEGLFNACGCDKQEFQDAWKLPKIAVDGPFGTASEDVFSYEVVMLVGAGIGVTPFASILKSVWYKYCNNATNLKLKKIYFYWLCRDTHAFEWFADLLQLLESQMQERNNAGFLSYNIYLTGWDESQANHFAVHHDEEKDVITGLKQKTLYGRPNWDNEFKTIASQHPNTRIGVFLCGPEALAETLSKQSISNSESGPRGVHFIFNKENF

z-score, inactive:
CCOC(=O)C[C@H]1[C@H](OC(=O)Cc2ccc3c(c2)OCO3)[C@@H](NC(=O)c2ccc3ccccc3c2)c2cc(OCCCO)ccc2N1C(=O)c1ccccc1 -0.363
CCN(CC)c1ccc(N2CC=CC34O[C@@H]5/C=C\CCCOC(=O)C5[C@H]3C(=O)N(CCO)[C@@H]4C2=O)cc1 (stereo partly specified) -0.401
C=CCNC(=O)[C@@H]1[C@H]2C(=O)O[C@H](c3ccccc3)[C@H](c3ccccc3)N2[C@H](c2ccccc2OCCO)[C@@]12C(=O)N(C(=O)OCCOC)c1ccc(C#CCNC(N)=O)cc12 1.77
O=C1C[C@]2(c3ccc([N+](=O)[O-])cc3)C(=O)N(CCN3CCOCC3)c3cc(CO)ccc3[C@H]2N1C1CCCCC1 -0.791
CN1C(=O)C2C=CC(C(O)C3CC=CCC3)N(NC(=O)OC(C)(C)C)C2C1=O (stereo unspecified) -0.92
COCCCNC(=O)C1N=C(c2ccc(OCCCO)cc2)N(c2ccccc2)O1 (stereo unspecified) -3.86
C=C(COC)/C(=C/C[C@H](OC(=O)c1ccncc1)c1ccc(OCCO)cc1)c1cnc2ccccc2c1 -0.294
C=CC[C@@]1(C(=O)N(C)C)N=C(c2ccc(OCCCO)cc2)O[C@@H]1c1ccccc1N=[N+]=[N-] -1.12
C=CCOC(=O)[C@H]1[C@@H]2C(=O)O[C@@H](c3ccccc3)[C@@H](c3ccccc3)N2[C@@H](c2ccc(OCCOC(=O)[C@@H]3C[C@@H]4C(=O)N[C@@H](CCCC[N+](C)(C)C)C(=O)N4[C@@H]3c3ccc(O)cc3)cc2)[C@]12C(=O)Nc1ccccc12 2.42
O=C1NC(=O)C2C1C=CC(C(O)c1cccc3ccccc13)N2Nc1ccccn1 (stereo unspecified) -1.2
COc1ccc(C(=O)Nc2cccc(CN3C(=O)[C@]4(O[C@H](CCO)[C@@H]([Si](C)(C)c5ccc(OC)cc5)[C@@H]4C)c4ccccc43)c2)cc1 -6.65
COC(=O)c1c(CC[C@@H](CO)NC(=O)N2CCC[C@H]2Cn2cc(-c3ccccn3)nn2)oc(C(C)=O)c1C(=O)OC -2.6
C=CCN1C(=O)[C@]2(O[C@H](CCO)[C@@H]([Si](C)(C)c3ccc(OC)cc3)[C@@H]2C)c2cc(N3C(=O)c4cccc5cccc3c45)ccc21 0.924
O=C(NCc1ccccc1)[C@@]1(CCS(=O)(=O)c2ccccc2)N=C(c2ccc(OCCCO)cc2)O[C@H]1c1ccccc1 -0.321
CC(C)C(=C=CC[C@@H](O)c1ccccc1OCCO)CCO 0.729
O=C(NCC(F)(F)F)[C@@H]1c2ccccc2C(=O)N(C2CCCCC2)[C@H]1c1ccc(CO)cc1 0.292
CN1C(=O)C2C=CC(C(O)c3cccs3)N(Nc3ccccc3)C2C1=O (stereo unspecified) -2
COc1cc2c(cc1O)C(C1CC1)N(Cc1cc3c(cc1Br)OCO3)CC2 (stereo unspecified) -6.19
COCCOC(=O)N1C(=O)[C@@]2(c3cc(C#CCCO)ccc31)[C@H](c1ccc(OCCO)cc1)N1[C@H](c3ccccc3)[C@H](c3ccccc3)OC(=O)[C@H]1[C@@H]2C(=O)N1CCN(c2ncccn2)CC1 1.89
O=C1O[C@H](c2ccccc2)[C@H](c2ccccc2)N2[C@H]1[C@@H](C(=O)NC[C@H](O)c1ccccc1)[C@]1(C(=O)Nc3ccccc31)[C@H]2c1ccc(OCCO)cc1 1.55
O=C1c2ccccc2[C@](Cc2ccccc2I)(C(=O)NC2CC2)[C@H](c2ccc(CO)cc2)N1C1CCCCC1 0.478
CC(=O)NCCCC[C@@H]1NC(=O)[C@@H]2C[C@H](C(=O)NCCCCCCNC(=O)CS)[C@H](c3cccc(OCCO)c3)N2C1=O 1.55
COCCOC(=O)N1C(=O)[C@@]2(c3cc(C#CC4=CCCCC4)ccc31)[C@H](C(=O)N1CCc3cc(OC)c(OC)cc3C1)[C@H]1C(=O)O[C@H](c3ccccc3)[C@H](c3ccccc3)N1[C@@H]2c1ccc(OCCO)cc1 1.77
COCCOC(=O)N1C(=O)[C@@]2(c3cc(C#CC4=CCCCC4)ccc31)[C@H](C(=O)Nc1nc3ccccc3s1)[C@H]1C(=O)O[C@H](c3ccccc3)[C@H](c3ccccc3)N1[C@@H]2c1ccccc1OCCO 0.102
COc1ccc(C(O)C2C=CC3C(=O)N(c4ccccc4)C(=O)C3N2Nc2ccc(C(C)C)cc2)cc1OCc1ccccc1 (stereo unspecified) 0.506

Target: NADPH oxidase 4 (Homo sapiens) (UniProt Q9NPH5)
Sequence (Q9NPH5 whole entry, looked up): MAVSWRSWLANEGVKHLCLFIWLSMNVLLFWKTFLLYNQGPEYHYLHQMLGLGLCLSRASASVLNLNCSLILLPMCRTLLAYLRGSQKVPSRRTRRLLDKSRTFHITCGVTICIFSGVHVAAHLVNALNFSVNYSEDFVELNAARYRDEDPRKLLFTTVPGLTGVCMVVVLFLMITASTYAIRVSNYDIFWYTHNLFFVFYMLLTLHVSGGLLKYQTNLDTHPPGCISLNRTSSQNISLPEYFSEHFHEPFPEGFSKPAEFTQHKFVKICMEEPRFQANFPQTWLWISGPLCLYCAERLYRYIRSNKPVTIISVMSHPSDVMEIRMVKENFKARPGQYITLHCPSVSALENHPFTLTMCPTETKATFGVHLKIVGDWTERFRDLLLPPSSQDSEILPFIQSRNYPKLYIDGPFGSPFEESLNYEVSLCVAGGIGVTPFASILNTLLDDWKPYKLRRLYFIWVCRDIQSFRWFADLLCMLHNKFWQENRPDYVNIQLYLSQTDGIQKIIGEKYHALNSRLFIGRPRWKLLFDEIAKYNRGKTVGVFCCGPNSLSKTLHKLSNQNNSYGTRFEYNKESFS
Assay: compounds shifting NOX4 Amplex Red fluorescence – cell-based, HEK293-NOX4, tetracycline-induced, NOX inhibitor project, primary screen (AID 1160)
Conditions: HEK293-NOX4, Amplex Red H2O2 fluorescence, 45 min; higher = more signal, called active from +8 up or from −8 down

z-score, inactive:
CN(C)C(=O)[C@]1(Cc2ccccc2N=[N+]=[N-])N=C(c2ccc(OCCCO)cc2)O[C@@H]1c1ccccc1 -0.433
CCCCCC1=C2CNC(CCC)(C(=O)OC)C=C2C(C)C1=O (stereo unspecified) -1.52
COCCOC(=O)N1C(=O)[C@@]2(c3cc(C#CCCO)ccc31)[C@H](C(=O)N1CCc3cc(OC)c(OC)cc3C1)[C@H]1C(=O)O[C@H](c3ccccc3)[C@H](c3ccccc3)N1[C@@H]2c1ccc(O)cc1 0.706
O=C(NCc1ccccc1)[C@@]1(Cc2ccccc2)N=C(c2ccc(OCCCO)cc2)O[C@H]1c1ccccc1 0.98
CC(C)c1ccc(NN2C(C(O)c3cc(C(F)(F)F)cc(C(F)(F)F)c3)C=CC3C(=O)N(c4ccccc4)C(=O)C32)cc1 (stereo unspecified) -5.07
CN1C(=O)[C@]2(Cc3ccccc3)N=C(c3ccc(OCCCO)cc3)O[C@@H]2c2ccccc21 -0.608
CC(C)(C)OC(=O)CC[C@]1(C(=O)NCC(O)CO)COC(c2ccc(OCCCO)cc2)=N1 (stereo partly specified) -0.351
CCOC(=O)C[C@H]1[C@H](OC(=O)c2cc3ccccc3oc2=O)[C@@H](NC(=O)Cc2ccc(OC)cc2)c2cc(OCCCO)ccc2N1C(=O)c1ccccc1 -0.523
COc1ccc(CCNC(=O)[C@@]2(Sc3ccc(C)cc3)CC(=O)N(C3CCCCC3)[C@@H]2c2ccc(CO)cc2I)cc1 0.672
COc1ccc(C(=O)O[C@H]2CC[C@]3(C)C4=C(CCC3C2(C)C)[C@]2(C)CC[C@H]([C@H](C)CCCC(C)C)[C@@]2(C)CC4)cc1 (stereo partly specified) 0.257
CCOC(=O)C[C@H]1[C@H](OC(=O)Cc2ccc3c(c2)OCO3)[C@@H](NC(=O)c2ccc3ccccc3c2)c2cc(OCCCO)ccc2N1C(=O)c1ccccc1 0.321
CCN(CC)c1ccc(N2CC=CC34O[C@@H]5/C=C\CCCOC(=O)C5[C@H]3C(=O)N(CCO)[C@@H]4C2=O)cc1 (stereo partly specified) -0.72
C=CCNC(=O)[C@@H]1[C@H]2C(=O)O[C@H](c3ccccc3)[C@H](c3ccccc3)N2[C@H](c2ccccc2OCCO)[C@@]12C(=O)N(C(=O)OCCOC)c1ccc(C#CCNC(N)=O)cc12 1.54
O=C1C[C@]2(c3ccc([N+](=O)[O-])cc3)C(=O)N(CCN3CCOCC3)c3cc(CO)ccc3[C@H]2N1C1CCCCC1 -0.0781
CN1C(=O)C2C=CC(C(O)C3CC=CCC3)N(NC(=O)OC(C)(C)C)C2C1=O (stereo unspecified) -0.861
COCCCNC(=O)C1N=C(c2ccc(OCCCO)cc2)N(c2ccccc2)O1 (stereo unspecified) -0.749
C=C(COC)/C(=C/C[C@H](OC(=O)c1ccncc1)c1ccc(OCCO)cc1)c1cnc2ccccc2c1 -0.192
C=CC[C@@]1(C(=O)N(C)C)N=C(c2ccc(OCCCO)cc2)O[C@@H]1c1ccccc1N=[N+]=[N-] 0.475
C=CCOC(=O)[C@H]1[C@@H]2C(=O)O[C@@H](c3ccccc3)[C@@H](c3ccccc3)N2[C@@H](c2ccc(OCCOC(=O)[C@@H]3C[C@@H]4C(=O)N[C@@H](CCCC[N+](C)(C)C)C(=O)N4[C@@H]3c3ccc(O)cc3)cc2)[C@]12C(=O)Nc1ccccc12 0.568
O=C1NC(=O)C2C1C=CC(C(O)c1cccc3ccccc13)N2Nc1ccccn1 (stereo unspecified) -2.83
COc1ccc(C(=O)Nc2cccc(CN3C(=O)[C@]4(O[C@H](CCO)[C@@H]([Si](C)(C)c5ccc(OC)cc5)[C@@H]4C)c4ccccc43)c2)cc1 -2.74
COC(=O)c1c(CC[C@@H](CO)NC(=O)N2CCC[C@H]2Cn2cc(-c3ccccn3)nn2)oc(C(C)=O)c1C(=O)OC -1.44
C=CCN1C(=O)[C@]2(O[C@H](CCO)[C@@H]([Si](C)(C)c3ccc(OC)cc3)[C@@H]2C)c2cc(N3C(=O)c4cccc5cccc3c45)ccc21 0.4
O=C(NCc1ccccc1)[C@@]1(CCS(=O)(=O)c2ccccc2)N=C(c2ccc(OCCCO)cc2)O[C@H]1c1ccccc1 1.35
CC(C)C(=C=CC[C@@H](O)c1ccccc1OCCO)CCO 0.147
O=C(NCC(F)(F)F)[C@@H]1c2ccccc2C(=O)N(C2CCCCC2)[C@H]1c1ccc(CO)cc1 -0.755
CN1C(=O)C2C=CC(C(O)c3cccs3)N(Nc3ccccc3)C2C1=O (stereo unspecified) -4.89
COc1cc2c(cc1O)C(C1CC1)N(Cc1cc3c(cc1Br)OCO3)CC2 (stereo unspecified) -3.97
COCCOC(=O)N1C(=O)[C@@]2(c3cc(C#CCCO)ccc31)[C@H](c1ccc(OCCO)cc1)N1[C@H](c3ccccc3)[C@H](c3ccccc3)OC(=O)[C@H]1[C@@H]2C(=O)N1CCN(c2ncccn2)CC1 0.925
O=C1O[C@H](c2ccccc2)[C@H](c2ccccc2)N2[C@H]1[C@@H](C(=O)NC[C@H](O)c1ccccc1)[C@]1(C(=O)Nc3ccccc31)[C@H]2c1ccc(OCCO)cc1 1.02
O=C1c2ccccc2[C@](Cc2ccccc2I)(C(=O)NC2CC2)[C@H](c2ccc(CO)cc2)N1C1CCCCC1 1.06
